# Experimental data from the supplement of paper PMC6555819.
# System: LXRb homodimer (NR concentration 270 nM)
# Experiment: PBM binding z-score (relative to random genomic background probes); higher = stronger binding; sequences stand for … in GC…GCGATTGACAGCGTAGAATGAAGG
# Method in brief: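 Random background probes are the reference for binding z-scores. These scores derive from regression-normalized fluorescence on custom Agilent 4×180K protein-binding microarrays incubated 1 h with ligand-free nuclear receptor dimers. Binding was detected with antibodies against each partner (one per run).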
row,Sequence,PBM binding z-score
1,TCATATAGGTAAAGGTGAAAGTAGAACGATATGA,0.0204
2,CCGAGTAGGTTATGCGGCATTCAGGCAACGGTGA,-0.569
3,TCAGCCAGGTGAAGGTAACTCAGGTACGCAGTCG,-1.48
4,ACTAGCAGGCCAAGTTTGGGTTACTCAAACAAAG,-0.552
5,CCTCGGAGGAAAACAGGAGGTCAGAGCTGCCAGA,-0.702
6,ATATGTTGGTTAGCTGGGGTCATTCAGACTAGGC,1.69
7,GCTTACGGGCCAAAGGTTATAGCATGAATAGAAT,-0.287
8,GCTAGCAGGCCATTTGGGTCACTTAATGACGGGC,-0.905
9,ATCGAAAGGTCGAAGGTGAGTAAACCCACCCGAA,0.315
10,TTACCAATGTGAAGGTCGTTGATCCCTCTGTAGA,0.0606
11,TCATATAGGTTATACAGGTGAAAGTCGGCATCTA,0.833
12,AATACAGGGTCACTAGGCCAGAGCAGGTACGAAT,0.86
13,CCAGACAAGTGAAAGGTAACTCAGTCTGGTACGC,-0.315
14,CCTACTGGGCCACGAAGGGTCATTGATTCAGTGA,-0.798
15,CAGCTTAGGTCAGGGCCAGTATAGGAGGAACGTT,-0.56
16,TCGCCTAGGTCATGCGGGCCAGTATAGTGTCGGC,-0.926
17,ATCGAAAGGTCGAGGTGAGTAAAGAGAAAGGGAA,0.664
18,ATACCAAGGTGATCGTGAGGGCGTTGATACTAAC,-0.219
19,CCTAATGGGCCATCAGGTCATTGATATCAACGTT,0.197
20,TAGCCTAGGTCATTCGGCCAGTATAGTACGCATC,0.814

row,Sequence,PBM binding z-score
1,TAAATGAGGTTATAAGATCAGGGAACGTTGCAAA,0.646
2,AGAATAAGGTTAAGATCAGGGAAACAGAATACAT,0.458
3,TAGCGTAGGTCATTCAGGGGCCAGTATAGAAAGC,1.24
4,TTTTGTAGATCAAGCAGGTTAAGAAAGCCTGAGT,-0.0652
5,ATCTCTAGGTAACCAAGTTCAGTGATTGCCGAAC,0.713
6,TCATATAGGTAGAAGGTGAAAGTCGGTGTGGTAA,-0.0966
7,ACAGACAGGTGATGAAGGTAATTCAGGCTATCAT,-0.286
8,AGAACGAGGGAAATGAGTTGATAGCACGGGTGGC,-0.449
9,ACTTACGGGTCAACGAGGTTATAACACGCGTATA,1.29
10,ACAGACCGGTGATGAAGGTAACTCAGGCTATCAT,-0.429
11,AGAATGAGGTTATACGTAGATCATGGAAGAAAGT,0.0323
12,TGAATGAGGTTGTAAGATCAGGGAACGTTGCAAA,0.0245
13,ACTAGCAGGCCAAGTTTGGGACACTCAAACAAAG,-0.807
14,CGTCAAAGTTCAGGGTAACGTAACAGAAAGCAGC,0.634
15,ACAATTAGTTGAGACGAGGGCAACCGATAGGTTG,-0.183
16,TCGAGTAGGTTAGTCGGGGCATTCAGCCAACATA,-0.855
17,CAAACTCGGTCAAGGTCAAAGTCGGTTTGTGCCA,1.02
18,CCTACTGGGACATCAGGTCATTGATATCAACGTT,0.52
19,AGTCAAAGTTCAGGACGGGGTAACGTAAAGCACG,1.48
20,ATCTCTAGGTAAAGATAGTTTAGTGAATGCAAAT,0.415
